Test results from PubChem BioAssay AID743130 (Broad Institute, 2013).
“And” between values parts separate entries of the source, which are not always exact repeats. Equal values may be shown once.

assay: Rlm1 cell wall stress reporter activators, dose response, S. cerevisiae reporter strain, C. neoformans project, dry powder (AID 743130); conditions: S. cerevisiae Rlm1-lacZ reporter, luminescence, 4 h, stronger effect = higher value; at 35 µM unless noted;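 active = fitted curve rises past 20% activation at a concentration no higher than the top valid tested dose; inactive = activity opposite to the expected signal increase, and the rest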

Maximal activation, inactive:
COC(=O)C1=C(C)N(Cc2ccccc2)C(=S)NC1c1ccc(Br)cc1 (stereo not given) 6.99% [at 8 µM], Cc1ccc(OCCn2c(SCCO)nc3ccccc32)c(C(C)C)c1 -2.9% [at 2.1 µM], Fc1cccc2c1[nH]c(=S)n2CCOc1ccccc1 -3.67% [at 8 µM], Cc1ccc(OCCn2c(C)nc3ccccc32)cc1 1.77%, Cc1ccc(OCCn2cnc3ccccc32)cc1 -5.3% [at 4.2 µM], Cc1cccc(OCCn2c(=S)[nH]c3cc(C(F)(F)F)ccc32)c1 -9% [at 16 µM], COC(=O)C1=C(C)N(Cc2ccc(Br)cc2)C(=S)NC1c1ccc(F)cc1 (stereo not given) 9.62% [at 16 µM], S=c1[nH]c2ccccc2n1CCOc1ccc(Cl)cc1 3.89% [at 8 µM], COC(=O)C1=C(C)N(Cc2ccc(F)cc2)C(=S)NC1c1cccc(F)c1 (stereo not given) 3.69%, S=c1[nH]c2ccccc2n1CCOc1ccccc1 3.85% [at 4.2 µM], CCOC(=O)c1c(NC(=O)CNCCN(C)C)sc(C)c1-c1ccccc1 -3% [at 2.1 µM], CCOC(=O)c1c(NC(=O)CN2CCN(C)CC2)sc(C)c1-c1ccc(C)cc1 5.75%, O=c1[nH]c2ccccc2n1CCOc1ccccc1 6.24% [at 2.1 µM] and 3.18% [at 2.1 µM], COC(=O)C1=C(C)N(Cc2ccc(Cl)cc2)C(=S)NC1c1ccc(Br)cc1 (stereo not given) 9% [at 2.1 µM], CCOC(=O)c1c(-c2ccc(C(C)(C)C)cc2)csc1NC(=O)CN1CCN(CC)CC1 2.55% [at 8 µM]
